From paper PMC7826789 (International Journal of Molecular Sciences, 2021) come the findings set out here.

SMILES strings stand for the structures.

In the case of `COc1cc(Nc2cnc(C#N)c(O[C@H](C)CN(C)C)n2)ncc1-c1cnn(C)c1` [CCT244747], in the assay with RPS6KA3, the Kinases covered entry was “RPS6KA3”.

For the compound `CCn1c(-c2nonc2N)nc2cncc(C(=O)N3CC[C@H](N)C3)c21.Cl` [SB-772077-B], the values for the Kinases covered entry with RPS6KA5 and in the assay on RSK1 were “RPS6KA5” and “RSK1”, respectively.

Take `CCCNC(=O)c1ccc(Nc2ncc(C(F)(F)F)c(Nc3ccccc3C(C)=O)n2)c(Br)c1` [BI00801818]: the Kinases covered entry with RSK1 was “RSK1”; in the assay with RSK2 it was “RSK2”.

As to `COc1ccc2[nH]c3c4[nH]c5ccc(OC)cc5c4c4c(c3c2c1)C(=O)NC4=O` [GW296115X], in the assay on RSK3, the Kinases covered entry is given as “RSK3”.

Consider `CC(C)N1CC(=O)N(C)c2cnc(Nc3cccc(S(=O)(=O)CCN4CCOCC4)c3)nc21` [BI00009348], for which the Kinases covered result with RSK4 is listed as “RSK4”; with STK16, “STK16”; with TAK1, “TAK1”.

Turning to `CCn1c(-c2nonc2N)nc2cncc(CNC3CCNCC3)c21` [SB-747651A], the Kinases covered result in the assay with RSK is given as “RSK”.

On to `CCn1cc(-c2ccnc3[nH]c(-c4cccc(CN(C)C)c4)cc23)c(-c2ccc(NC(=O)N(C)C)cc2)n1` [GSK1070916], for which, in the assay on SIK, the Kinases covered result is “SIK”.

Consider `COc1cc2c(cc1OC)C(=C(Nc1ccccc1)c1cccc(CN)c1)C(=O)N2` [BIBF0846CL], for which the Kinases covered entry in the assay with SNARK was “SNARK”.

Take `COc1cc2ncnc(Nc3cccc(Cl)c3F)c2cc1O[C@H]1CC[C@H]([C@@H]2NCCNC2=O)CC1` [BI00133844]: in the assay on SRC, the Kinases covered entry is listed as “SRC”.

With `CCCS(=O)(=O)Nc1ccc(F)c(-n2cc(-c3cncc(OC)c3)nn2)c1F` [BI00865461], in the assay on SRMS, the Kinases covered result is listed as “SRMS”.

Take `COc1cc2ncn(-c3cc(OCC4CCCO4)c(C(N)=O)s3)c2cc1OC` (stereo not drawn) [GSK204607]: the Kinases covered result in the assay with STK10 is “STK10”.

In the case of `COc1ccc2cc(-c3c(-c4ccncc4)nc(-c4ccc(S(C)(=O)=O)cc4C)n3C)ccc2c1` [SB-633825], the Kinases covered entry in the assay on STK10 is “STK10”.

Consider `C[C@@H]1CCNC(=O)c2cc3ccc(C(=O)Nc4nc5ccccc5n4CCCN(C)C)cc3n21` [BI00645435], for which the Kinases covered entry in the assay with STK17B is “STK17B”.

With `CNc1nc(-c2ccc3c(N)n[nH]c3c2)cc(N2C[C@@H](C(=O)Nc3ccccc3)CC[C@H]2C)n1` [GSK2298859], in the assay with STK17B, the Kinases covered result is listed as “STK17B”.

For `O=C(Nc1cccc(-c2nn3ncccc3c2-c2ccnc(Nc3cccnc3)n2)c1)c1c(F)cccc1F` [GSK312879], in the assay on STK36, the Kinases covered entry was “STK36”.

`COC[C@@H](C)N[C@H]1CC[C@H](Nc2cc(-c3cccc(NCC4(C#N)CCOCC4)n3)c(Cl)cn2)CC1` [NVP-2]: the Kinases covered result with TAOK3 is “TAOK3”.

For the compound `CN(C)C/C=C/C(=O)Nc1ccc(C(=O)Nc2cccc(Nc3ncc(Cl)c(-c4c[nH]c5ccccc45)n3)c2)cc1` [THZ1], the Kinases covered entry in the assay with TBK1 was “TBK1”.
